Results published in ChEMBL document CHEMBL3433997, “St. Jude Leishmania screening dataset” (2016).

Legend:
Type in all cases: functional
[1] = biological target: Solute carrier family 2, facilitated glucose transporter member 1 (Homo sapiens) (UniProt P11166); experiment: ST_JUDE_LEISH: Cytotoxicity at 2uM final concentration against transgenic Leishmania Mexicana promastigotes LmGLUT1 that are glucose transport deficient and complemented with the human glucose transporter GLUT1. Activity is measured by DNA content using SYBR green in vitro
[2] = biological target: Hexose transporter 1 (Plasmodium falciparum) (UniProt O97467); experiment: ST_JUDE_LEISH: Cytotoxicity at 2uM final concentration against transgenic Leishmania Mexicana promastigotes LmPfHT that are glucose transport deficient and complemented with the Plasmodium falciparum hexose transporter. Activity is measured by DNA content using SYBR green in vitro
[3] = biological target: Glucose transporter (Leishmania mexicana) (UniProt O61059); experiment: ST_JUDE_LEISH: Cytotoxicity at 2uM final concentration against transgenic Leishmania Mexicana promastigotes LmGT2 that are glucose transport deficient and complemented with the L. Mexicana glucose transporter 2. Activity is measured by DNA content using SYBR green in vitro

Sequence of Solute carrier family 2, facilitated glucose transporter member 1 (Homo sapiens) (P11166 whole entry): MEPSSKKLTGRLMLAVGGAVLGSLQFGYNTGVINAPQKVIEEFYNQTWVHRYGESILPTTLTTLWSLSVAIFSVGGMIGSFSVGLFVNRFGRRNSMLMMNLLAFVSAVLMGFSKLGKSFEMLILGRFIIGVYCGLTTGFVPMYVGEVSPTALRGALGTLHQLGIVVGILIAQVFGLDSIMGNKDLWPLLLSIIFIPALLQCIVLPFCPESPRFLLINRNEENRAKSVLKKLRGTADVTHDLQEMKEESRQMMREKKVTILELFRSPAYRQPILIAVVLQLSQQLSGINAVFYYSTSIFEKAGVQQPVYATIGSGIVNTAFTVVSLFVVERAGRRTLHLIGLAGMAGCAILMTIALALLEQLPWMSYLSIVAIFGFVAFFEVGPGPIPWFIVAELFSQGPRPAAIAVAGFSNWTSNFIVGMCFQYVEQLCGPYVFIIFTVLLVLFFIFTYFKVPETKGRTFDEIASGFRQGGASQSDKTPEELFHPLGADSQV

SMILES	inhibition [1]	inhibition [2]	inhibition [3]
CN1CCN(c2cc(NC(=O)c3ccc(-c4ccc(Cl)cc4)cc3)ccc2Cl)CC1	-0.77%	-0.81%	-1.86%
CC(C)N1CCC(N(Cc2ccc(-c3ccc(Cl)cc3)cc2)C(=O)Cn2c(CCc3cccc(F)c3F)cc(=O)c3ccccc32)CC1	2.59%	2.15%	1.92%
c1ccc2c(C3CCN(CCCCOc4ccc5c(c4)CCN(CC4CC4)CC5)CC3)c[nH]c2c1	70.5%	43.6%	6.07%
O=C(/C=C/c1ccc(Cl)c(Cl)c1)NCCCCCCN1CCN(C(=O)Nc2ccc(Cl)c(Cl)c2)CC1	2.42%	2.46%	4.14%
O=S(=O)(Nc1ccc2nccc(N3CCNCC3)c2c1)c1ccc(-c2ccccc2)cc1	0.86%	1.12%	0.59%
OC(CNC1CCCCC1)Cn1c2ccc(Br)cc2c2cc(Br)ccc21 (configuration not stated)	0.51%	0.28%	0.64%
Cc1cccc2nc(-c3ccc(-c4ccc(CN5CCCC(O)C5)cc4)cc3)[nH]c12 (configuration not stated)	25.8%	30.8%	19.8%
CC(C)C[C@H](NC(=O)c1cc2ccccc2s1)C(=O)N[C@H]1CCN(Cc2ccc(OCCN3CCNCC3)c3ccccc23)C1	-0.59%	-2.98%	0.51%
COC(=O)c1ccc(NC(=O)Nc2ccc(Cn3ncc(N4CCCNCC4)c(Cl)c3=O)cc2)cc1	-0.9%	0.77%	-0.5%
COc1ccc(NC(=O)N2CCN(CCCCCNC(=O)/C=C/c3ccc(C(F)(F)F)cc3)CC2)cc1Cl	2.21%	1.82%	1.35%
Nc1ncc(-c2ccsc2)c2ccc(-c3cnc[nH]3)cc12	1.46%	0.14%	-0.37%
CC(=O)Nc1ccc(CN2CCC(NC(=O)c3ccc(-c4cccc(Cl)c4)s3)CC2)cc1	2.01%	-0.15%	2.8%
Cc1cccc2nc(-c3ccc(-c4ccc(CNCc5ccccc5)cc4)s3)[nH]c12	8.05%	4.44%	3.06%
COc1ccc(CC(=O)NC(CCCN2CCC3(CC2)OCc2ccccc23)c2ccc(Cl)c(Cl)c2)cc1 (configuration not stated)	1.2%	2.18%	-0.29%
COc1ccccc1C1CCN(C2CCC(NC(=O)/C=C/c3ccc(C(F)(F)F)cc3F)CC2)CC1 (configuration not stated)	0.47%	1.54%	-0.44%
CN(C)CCOc1cc(NC(=O)Nc2ccc(Oc3ccccc3)cc2)ccc1I	1.79%	1.64%	-1.47%
O=C(Nc1cccc(CN2CCCN(Cc3ccc(O)cc3)CC2)c1)c1ccc2ccccc2n1	2.74%	2.83%	-3.88%
CN=C(Nc1c(Cl)cccc1Cl)N(C)C	2.85%	4.13%	4.17%
CCN(CC)CCN(Cc1ccc(-c2ccc(C(F)(F)F)cc2)nc1)C(=O)Cn1cc(Cc2cnn(C)c2)c(=O)n2nc(-c3ccccc3)cc12	2.39%	3.48%	0.44%
N#Cc1ccc(CN2CCCN(Cc3cccc(NC(=O)c4ccc(-c5ccccc5)cc4)c3)CC2)cc1	1.73%	9.67%	4.12%
CN(C)Cc1cccc(CNC(=O)c2sccc2OCc2ccc(Cl)cc2)c1	-0.98%	-3.67%	1.11%
COc1ccc(NC(=O)/C=C/c2ccccc2Cl)cc1OCCN1CCC(N(C)C)CC1	2.23%	1.6%	1.83%
NCC1CCCN1Cc1ccc(-c2cccc(-c3nc4cc(C(F)(F)F)ccc4[nH]3)c2)cc1 (configuration not stated)	1.03%	1.99%	3.17%
COc1ccc2nc(C)cc(NCc3cccc4ccccc34)c2c1	2.2%	3.81%	-0.28%
FC(F)(F)c1cccc(CCNc2nccc(NCc3ccc(Cl)cc3Cl)n2)c1	9.74%	6.08%	1.55%

SMILES	inhibition [1]	inhibition [2]	inhibition [3]
COc1ccc2nc3cc(Cl)ccc3c(Nc3ccc(O)c(CNC(C)C)c3)c2c1	0.29%	0.43%	2.23%
Cc1cc(=O)[nH]c(-n2nc(C)cc2NC(=O)C(c2ccccc2)c2ccccc2)n1	20.5%	29.6%	6.5%
NC(=O)C1CCN(Cc2ccc(-c3cccc(-c4nc5cc(F)ccc5[nH]4)c3)cc2)CC1	-0.89%	-0.57%	-1.49%
CC(C)C[C@@H](C(=O)N[C@H](C(=O)Nc1nccs1)C(C)(C)C)[C@H](CCC(F)(F)F)N(O)C=O	4.27%	6.41%	4.07%
Cc1cc(=O)c(-c2ccc(Oc3cccc(OC(F)(F)F)c3)cc2)c(C)[nH]1	1.89%	1.17%	-1.14%
COc1ccc(CNc2nc(NCc3ccc(C(F)(F)F)cc3)c3cc(OC)c(OC)cc3n2)cc1OC	20.1%	19.9%	14.3%
CCc1cc2c3c(N)nc(N)nc3ccc2n1C(C)CC (configuration not stated)	85.2%	86.6%	80.3%
COc1ccc2nccc([C@@H](O)CN3CCC(NCCOc4ccc(F)cc4Cl)CC3)c2c1	9.75%	11.6%	4.96%
CCCCN(CCCC)Cc1cc2ccccc2cc1O	3.46%	4.13%	-0.3%
COc1ccc2nccc([C@@H](O)CN3CCC(NCc4cc5ccc(C#N)cc5[nH]4)CC3)c2c1	13.5%	12.8%	9.02%
CN(C)Cc1cc2c(O)c(Cc3ccccc3)ccc2o1	2.65%	4.63%	3.94%
CCN(CCCN1CCCCC1)c1cc(C)nc(Nc2cc(Cl)cc(Cl)c2)n1	0.93%	2.39%	1.01%
N=C(N)NCCCN(Cc1ccccc1)c1ccccc1	3.87%	2.61%	1.89%
COc1ccc2c(=NN=Cc3ccccc3Cl)cc(C)[nH]c2c1	0.91%	0.95%	0.2%
CCN(CC)S(=O)(=O)c1ccc(C(=O)Oc2ccccc2N(Cc2ccc(OC)cc2)C2=NS(=O)(=O)c3ccccc32)cc1	3.69%	2.22%	2.59%
Cn1ccnc1CCC(=O)Nc1ccc(Cl)cc1C(=O)Nc1ccc(Cl)cc1	2.75%	1.39%	2.79%
COc1cc2nc(NCCn3ccnc3C)nc(NCCc3ccccc3)c2cc1OC	1.91%	1.02%	2.18%
CC(C)(C)c1ccc(Cn2c(=N)n(CC(=O)c3ccc(-c4ccccc4)cc3)c3ccccc32)cc1	0.71%	-0.1%	-0.07%
NC(=O)c1cc2nc(Nc3ccc(F)cc3)nc(NC3CCC3)c2[nH]1	1.42%	1.11%	-0.6%
O=C(Nc1ccccc1)N(Cc1ccc(-c2ccc(CNC3CCCC3)cc2)cc1)C1CCN(Cc2ccccc2)CC1	4.17%	3.43%	2.32%
COc1ccccc1CCNc1ncnc2c1[nH]c1ccc(F)cc12	4.25%	12.9%	10.1%
Cn1nc2ccc3ccccc3c2nc1=N	59.2%	44.1%	18.6%
NCc1cccc(-c2ccccc2CNC2CCN(Cc3ccccc3)CC2)c1	6%	5.52%	6.92%
FC(F)(F)c1ccc2[nH]ccc(=NN=Cc3ccccc3)c2c1	1.45%	-0.56%	0.98%
CCNC[C@@H](O)[C@H](Cc1ccccc1)NC(=O)c1cc2c3c(c1)c(CC)cn3CCS(=O)(=O)N2C	0.67%	0.11%	-0.02%

SMILES	inhibition [1]	inhibition [2]	inhibition [3]
O=C(CSc1nnc(O)n1Cc1ccccc1)Nc1ccccc1-c1ccccc1	5.26%	6.12%	5.02%
O=S(=O)(c1ccc(Oc2ccccc2)cc1)N(CCC(O)(C(F)(F)F)C(F)(F)F)Cc1cccc(O)c1	-1.44%	-3.19%	-4.58%
CC(=O)Nc1ccc([N+](=O)[O-])c2c(Br)cccc12	8.2%	8.74%	10.4%
COc1ccccc1OCCN(CC(O)COc1cccc2[nH]c3ccccc3c12)CC(O)COc1cccc2[nH]c3ccccc3c12 (configuration not stated)	3.01%	2.43%	2.35%
CC(=O)c1sc2ccccc2c1O	-1.09%	-1%	1.24%
O=C(NC1CC1)c1cnc(N2CCC(COc3cccc(F)c3)CC2)c(Cl)c1	1.83%	2.54%	0.22%
Clc1cccc(Nc2ccc3c(N4CCCCC4)ncnc3n2)c1	12%	10.8%	4.28%
CCCC(C)NC(=O)[C@H](CC1CCCCC1)NC(=O)c1ccc(O)c(-c2cccc(C(F)(F)F)c2)c1 (some centres not stated)	-1.37%	3.47%	0.42%
Cc1cc(=NN=Cc2cccc(Cl)c2)c2ccccc2[nH]1	5.11%	6.14%	3.65%
COc1cccc(-c2csc(C(=O)NCC3CCN(Cc4ccc(C(C)(C)C)cc4)C3)c2)c1 (configuration not stated)	3.1%	-1.27%	2.46%
CCNc1cc(C(=O)N[C@@H](Cc2ccccc2)[C@H](O)CNC(C)Cc2cccc(Cl)c2)cc(N2CCCCS2(=O)=O)c1 (some centres not stated)	0.81%	2.5%	-1.63%
CN1CCN(c2ccnc3ccc(NC(=O)Nc4cccc5c(Br)cccc45)cc23)CC1	0.91%	3.33%	2.86%
Cc1c(Cl)cccc1N=C(S)NN=Cc1ccccn1	1.43%	2.56%	-0.2%
Cc1ccc(NC(=O)c2ccc(N3CCN(c4ccncc4)CC3)cc2)cc1F	68%	74.7%	82.4%
Oc1cccc(Nc2ccnc3cc(-c4cc5ccccc5o4)ccc23)c1	-0.71%	-0.27%	-2.34%
c1ccc2cc3c(NCCN4CCOCC4)ccnc3cc2c1	7.07%	6.74%	7.2%
COc1cc2nc(NCCc3ccccc3)nc(NC(C)c3ccccc3)c2cc1OC (configuration not stated)	7.18%	6.76%	3.19%
COc1ccccc1Cc1c(C)nc2nc(N)nc(N)c2c1C	6.33%	4.07%	7.13%
O=C(NCc1ccc(F)cc1)c1cc(Br)cc(N2CCN(c3ccncc3)CC2)c1	7.75%	6.55%	4.17%
O=C(Nc1cccc(CN2CCCN(Cc3ccc(O)cc3)CC2)c1)c1cccc(C(F)(F)F)c1	10.5%	9.62%	11.3%
c1ccc(C23NC(=Nc4nc5ccccc5[nH]4)NC2(c2ccccc2)NC(=Nc2nc4ccccc4[nH]2)N3)cc1 (configuration not stated)	3.64%	3.18%	5.58%
COc1ccc2ccccc2c1C=NN=c1cc(C)[nH]c2c(C)cccc12	1.52%	1.8%	3.6%
CN(C)Cc1cccc(-c2ccc3ccnc(N)c3c2)c1	1.78%	3.34%	1.17%
O=C(CN1CCCC1)Nc1cccc(C(=O)Nc2cccc(C(F)(F)F)c2)c1	1.71%	1.57%	3.18%
